The structures appear in SMILES notation. The campaign covered roughly 2,300 compounds. About 790 (34%) were called active. How the calls were made is not given here. Some of the results follow. Results with a measured potency or affinity are listed apart.

Data on 34 compounds can be found in PubChem BioAssay AID489025 (Southern Research Specialized Biocontainment Screening …, 2010).

The nature of this experiment: THP-1 cell cytotoxicity, dose response, cytotoxicity control for non-replicating M. tuberculosis project (AID 489025). The note with it: THP-1 cell viability; series mostly up to 40 µM; viability: at the top concentration.
With `NC(=O)N/N=C/c1ccccc1OC(=O)c1cc2ccccc2oc1=O`, the viability – broadly, a read-out of living cells in per cent, often relative to untreated cells – was 131% (inactive).

Turning to `Cc1ccc(C(=O)N2N=C(CC(C)C)CC2(O)C(F)(F)F)o1` (centres undefined), the “viability” value was 101% (inactive).

Regarding `Cn1nnc(NC(=O)COc2ccc(C3CCCCC3)cc2)n1`, the “viability” value was 104% (inactive).

As to `Cc1cc(O)c(-c2cc(O)c(C)cc2O)cc1O`, the “viability” value was 95.9% (inactive).

Consider `COc1ccc(-c2nnc(NC(=O)C3=COCCO3)o2)cc1`, for which the “viability” value was 102% (inactive).

For `COc1ccc(-c2nnc(SCC(C)C)o2)cc1`, the “viability” value was 81.9% (inactive).

As for `Cc1ccn2nc(S(=O)(=O)Nc3c(F)cccc3F)nc2n1`, the “viability” value was 101% (inactive).

Take `CC(=O)Nc1ccc(NC(=O)c2cc([N+](=O)[O-])cc([N+](=O)[O-])c2)cc1`: the “viability” value was 102% (inactive).

As to `COc1cccc(NC(=O)c2ccc(-c3ccc([N+](=O)[O-])cc3)o2)c1`, the “viability” value is 98.6% (inactive).

As for `COc1ccc(CNC(=O)c2cc3cccc(O)c3oc2=N)cc1`, the “viability” value was 107% (inactive).

`CCOC(=O)COc1ccc2c(=O)c(-c3ccccc3OC)coc2c1`: the “viability” value was 114% (inactive).

`COC(=O)COc1ccc(-c2nn(C)c(=O)c3ccccc23)cc1`: the “viability” value was 86.9% (inactive).

`O=C(CNC(=O)c1ccco1)OCc1ccc(C(=O)Oc2ccccc2)cc1`: the “viability” value was 106% (inactive).

In the case of `CCOC(=O)c1ccc(NC2OC(=O)c3ccccc32)cc1` (centres undefined), the “viability” value is 110% (inactive).

With `CCOC(=O)CC(=O)Nc1ccc(C(=O)OCC)cc1`, the “viability” value is 88.2% (inactive).

Regarding `c1ccc(C2=Nc3ccccc3OC2)cc1`, the “viability” value is 115% (inactive).

With `COc1cc(/C=N/NC(=O)c2ccccn2)ccc1OC(=O)c1cccs1`, the “viability” value was 88.8% (inactive).

Take `C/C(=N\Nc1ccc(Cl)cc1)c1ccccn1`: the “viability” value is 93.5% (inactive).

In the case of `O=C(N/N=C/c1ccccn1)c1cccc(S(=O)(=O)Nc2ccccc2Cl)c1`, the “viability” value was 87.6% (inactive).

`O=C(CCc1c[nH]c2ccccc12)Nc1ncccc1O`: the “viability” value is 126% (inactive).

On to `CC(C)c1ccc(/C=N/NC(=O)c2ccccn2)cc1`, for which the “viability” value was 91.5% (inactive).

With `O=C(N/N=C/c1ccccn1)c1ccccc1`, the “viability” value is 70.2% (inactive).

In the case of `Cc1ccnc(NC(=O)CCc2c[nH]c3ccccc23)c1`, the “viability” value was 74.2% (inactive).

For `COc1cccc(/C=N/N2C(=O)CSC2=S)c1O`, the “viability” value was 112% (inactive).

Consider `CCCC(C)C(=O)Nc1ccc(Cl)cn1` (centres undefined), for which the “viability” value was 114% (inactive).

As to `O=[N+]([O-])c1ccc(N2CCCCCC2)c2nonc12`, the “viability” value was 112% (inactive).

In the case of `CC1CCCN(CCC(=O)c2ccc(Br)cc2)C1` (centres undefined), the “viability” value is 98.7% (inactive).

Consider `C/C(=N\Nc1cccc2cccnc12)c1ccccn1`, for which the “viability” value was 79.8% (inactive).

On to `CC(OC(=O)c1ccc2c(=O)n3c(nc2c1)CCCCC3)C(=O)Nc1ccc(Cl)cn1` (centres undefined), for which the “viability” value was 80.8% (inactive).

As to `CCOC(=O)c1cc(-c2csc(COc3ccccc3)n2)on1`, the “viability” value was 95.9% (inactive).

In the case of `Cc1occc1C(=O)N/N=C/c1ccc[nH]1`, the “viability” value is 82.8% (inactive).

As for `O=C(N/N=C/c1cn[nH]c1-c1ccccc1)c1ccco1`, the “viability” value was 96.9% (inactive).

For the compound `Cn1cccc1/C=N/NC(=O)c1ccco1`, the “viability” value is 102% (inactive).

With `COc1cc(Cl)cc(/C=N/NC(N)=O)c1O`, the “viability” value was 103% (inactive).
